Shown is part of a subset that was picked to be rich in hits.
PI5P4K alpha inh: inhibitors of human PI5P4K alpha. PI5P4Kalpha enzyme, ADP-Glo luminescence, 60 min; active compounds read low. 330,000 compounds, 1.2% hits. max response, %. AID 652105. P48426; active = max response of -50% or lower; inconclusive = between -30% and -50%; inactive = -30% or higher; note: value at the top dose of about 77 µM
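Enzyme plus substrate dispensed, test compounds pinned in, then ATP (5 microM final) added. After 60 min at RT, ADP-Glo reagent 1 for 45 min and reagent 2 for 30 min preceded luminescence imaging.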
Pin1 inh: inhibitors of human Pin1; 390,000 compounds, 0.009% hits; Potency, µM (titrated, usually from 115 µM), for the others: at the top dose activity, negative = inhibition, usual class: inhibitors; AID 504891; Pin1 FP peptide displacement, HiFluor488, 10 min; active = well fitted inhibition curve with a large enough effect in the polarisation, with a control signal flat, not every such curve was filed as active; inconclusive = small, poorly fitted or top-dose-only effect, or effect the other way, or a change in a side signal; inactive = no such curve, though single readings can be large or run the other way; the % refers to the polarisation; note: potency is the fitted concentration of half-maximal effect
Tb PFK block: blocks T. brucei phosphofructokinase; O15648; T. brucei PFK, ADP-Glo luminescence; Potency, µM (highest dose often 57.5 µM), for the others: top-dose activity, negative = inhibition, hits mostly inhibitors; 330,000 compounds, 0.17% hits;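 note: potency is the fitted concentration of half-maximal effect; 0% = uninhibited 1x PFK enzyme wells and -100% = no-enzyme wells; nearly all actives have a fitted effect of over 60% in size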
Target sequence (O15648 whole entry, looked up): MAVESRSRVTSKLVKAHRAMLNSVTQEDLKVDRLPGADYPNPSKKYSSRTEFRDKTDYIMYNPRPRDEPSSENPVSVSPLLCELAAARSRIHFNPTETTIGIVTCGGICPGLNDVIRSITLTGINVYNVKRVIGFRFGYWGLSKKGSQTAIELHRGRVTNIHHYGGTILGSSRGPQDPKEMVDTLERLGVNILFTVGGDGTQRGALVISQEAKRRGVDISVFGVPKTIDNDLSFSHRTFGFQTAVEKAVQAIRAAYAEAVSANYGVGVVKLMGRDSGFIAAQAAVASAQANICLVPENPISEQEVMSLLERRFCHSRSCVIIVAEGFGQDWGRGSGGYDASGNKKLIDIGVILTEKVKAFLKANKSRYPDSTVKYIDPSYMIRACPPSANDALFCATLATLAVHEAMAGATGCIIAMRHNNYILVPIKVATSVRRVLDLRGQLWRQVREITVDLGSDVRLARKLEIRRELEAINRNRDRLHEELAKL
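In TEA buffer at pH 8.0 with 5 mM MgCl2, enzyme (1.25 nM) converted F6P (0.5 mM) and ATP (0.1 mM) for 45 min at room temperature. ADP product was read by luciferase luminescence.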
PI4K2A inh: inhibitors of human PI4K2A; Q9BTU6; purified PI4K2A, ADP-Glo luminescence, 1 h; active compounds read low; activity change, negative = inhibition, % at 76.9 µM; 420,000 compounds, 0.13% hits; AID 1346378; in the data active = activity change below about -50%; inconclusive = mostly about -30% to -49%;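 note: -100% = wells without enzyme as full effect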
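ADP-Glo luminescence measured ADP generated by PI4K2A enzyme (4 ug/mL before mixing) with 1.2 mM PI substrate (pre-mix) and 300 microM ATP (pre-mix). Tris pH7.5 buffer with MgCl2, Triton X-100; 1 h reaction at ambient temperature.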
Tb PGK inh: T. brucei PGK inhibition; P07378; PGK/GAPDH coupled, Kinase-Glo luminescence, 60 min; Potency, µM (titrated, usually from 57.5 µM), for inactives: at the highest dose activity change, negative = inhibition, actives largely listed as inhibitors; 380,000 compounds, 0.043% hits; AID 602233; note: potency is the fitted concentration of half-maximal effect; nearly all actives have a fitted effect of over 60% in size
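Luminescent ATP detection (Kinase-Glo Plus) follows a 60-minute room-temperature incubation, with wells lacking PGK as controls. Buffer: 100 mM TEA (pH 7.6), 5 mM MgCl2, 0.01% Tween-20. Coupling enzyme GAPDH (100 nM final) supplies unstable 1,3-BPG in-well.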
An asterisk follows results filed as active. Unless noted, calls come from the whole dose curve; as a rule, active = well fitted curve in the direction sought with a large enough effect; inconclusive = small, poorly fitted or top-dose-only effect, or another doubt; inactive = no such curve, though single readings can be large; an effect the other way counts as inactive or inconclusive. Unless noted, % is set by controls: 0 for no effect and ±100 for the full control effect.

`CCOC(=O)/C=C/C(=O)N1CCc2ccccc21` gave PI5P4K alpha inh 1, Pin1 inh 9%, Tb PFK block 0%, PI4K2A inh -3 and Tb PGK inh -9%.
`COc1ccc(C2Nc3ccccc3C(=O)N2Cc2cccc3ccccc23)cc1COc1ccc(NC(C)=O)cc1` (stereo not given) gave Pin1 inh 32%.
`Nc1nc(Sc2ccc([N+](=O)[O-])c3nonc23)c2[nH]cnc2n1` gave PI5P4K alpha inh -84*, Pin1 inh inconclusive, PI4K2A inh -52* and Tb PGK inh inconclusive.
For COC(=O)CN1C(=O)[C@H]2[C@@H](c3ccc(C)o3)N3C(=O)CN(Cc4ccc(-c5ccccc5)cc4)C(=O)[C@@]3(C)[C@H]2C1=O the results were PI5P4K alpha inh -62*, Pin1 inh 3%, Tb PFK block 2%, PI4K2A inh 3 and Tb PGK inh -3%.
For COc1ccc(OC)c(/C=C2\SC(=S)N(NS(=O)(=O)c3ccccc3)C2=O)c1 the results were PI5P4K alpha inh inconclusive, Pin1 inh 5%, Tb PFK block 28%, PI4K2A inh 1 and Tb PGK inh -2%.
For CCCCNC(=S)NCCCN(Cc1ccc(Cl)c(Cl)c1)c1ccc(Br)cn1 the results were Pin1 inh 12%.
For O=C(Nc1ccc(Cl)cc1)OC1CCC12CCC(c1ccccc1)CC2 (stereo not given) the results were PI4K2A inh -4.
For CCc1nnc(NS(=O)(=O)c2ccc(Nc3ccc([N+](=O)[O-])c4nonc34)cc2)s1 the results were PI5P4K alpha inh -57*, Pin1 inh inconclusive, Tb PFK block 16%, PI4K2A inh -26 and Tb PGK inh -26%.
COc1ccc(/C=C2\SC(N)=NC2=O)cc1 was read as PI5P4K alpha inh 6, Pin1 inh 18%, Tb PFK block -2%, PI4K2A inh 3 and Tb PGK inh 2%.
`CC1=NN(c2ccccc2)C(=O)C1/C=C1\NC(=S)NC1=O` (stereo not given) gave PI5P4K alpha inh -74*, Pin1 inh 30%, Tb PFK block 10%, PI4K2A inh -12 and Tb PGK inh -9%.
For COC(=O)C1Sc2[nH]c(=O)sc2C2c3ccccc3OC(=O)C12 (stereo not given) the results were PI5P4K alpha inh -3, Pin1 inh 0%, Tb PFK block 8%, PI4K2A inh 1 and Tb PGK inh -2%.
`COc1ccc(C2c3c(ncn(Cc4ccccc4)c3=N)Oc3ccc4ccccc4c32)cc1OC` (stereo not given) gave Pin1 inh 66%.
Screening Cc1ccc(Cn2cc(COC(=O)N3CCCC3)nn2)cc1 returned PI4K2A inh 2.
Screening S=c1[nH]nc(-c2cc(-c3ccccc3)n[nH]2)n1/N=C/C=C/c1ccco1 returned PI5P4K alpha inh -96*, Pin1 inh inconclusive, Tb PFK block -23%, PI4K2A inh -13 and Tb PGK inh -7%.
COc1cccc(-c2nnc3n2N=C(c2ccc(OC)cc2OC)CS3)c1 was read as Pin1 inh 41%.
COc1cc(NCCCC(C)N)c2ncccc2c1 (stereo not given) was read as PI5P4K alpha inh -3, Pin1 inh inconclusive, Tb PFK block -5%, PI4K2A inh -51* and Tb PGK inh inactive.
`NC(=O)Cc1ccc(C(=O)CSc2nnc(-c3ccncc3)n2C2CC2)s1` gave PI5P4K alpha inh -78*, Pin1 inh inconclusive, Tb PFK block 15%, PI4K2A inh inconclusive and Tb PGK inh -11%.
`O=C(CNS(=O)(=O)c1ccccc1)N1CCN(c2ncccn2)CC1` gave PI4K2A inh 2.
For CN(CCOC(=O)/C=C/c1ccco1)Cc1ccccc1 the results were PI5P4K alpha inh -10, Pin1 inh inconclusive, Tb PFK block inconclusive, PI4K2A inh -19 and Tb PGK inh 11µM*.
For Cc1ccc(Cl)cc1NS(=O)(=O)c1cc2c(cc1F)NC(=O)CC2 the results were Pin1 inh -7%.
COc1cc(/C=N/NC(=O)c2sc(N)c(C#N)c2C)cc(Br)c1O was read as PI5P4K alpha inh -73*, Pin1 inh 17%, Tb PFK block 10%, PI4K2A inh -2 and Tb PGK inh 3%.
Screening O=C(/C=C/c1ccco1)N1CCCC(c2ccccc2)C1 (stereo not given) returned PI5P4K alpha inh -62*, Pin1 inh 0%, Tb PFK block 0% and PI4K2A inh -20.
